Source: PubChem BioAssay AID1159580 (chemical genetic matrix, 2015)
Values joined by “and” are separate entries in the source; they are usually repeats but may differ in a detail not shown here. Equal values may be shown once. In all, about 5,500 compounds went through this assay and about 2,000 (36%) were called active. Another 18% or so got no clear call; they are omitted. Rule as the data show it: active = normalized growth mostly below about 0.91 (no sharp cut-off); inconclusive = no clear call, values can overlap the other calls; inactive = mostly above about 0.92. The list shows a part of the results.

Assay: chemical genetic growth profiling, strain panel (AID 1159580);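 also: tested at 20 µM; growth read once vehicle control cultures reached saturation at 30 °C; 1 = growth at the plate median or of vehicle wells; lower values mean less growth of the strain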
Conditions: growth OD

Measured: normalized growth

CC12CC3CC(C)(C1)CC(N)(C3)C2
inactive: S. cerevisiae deletion strains, locus YJR075W, strain HOC1, stronger effect = lower value 1.01 | S. cerevisiae deletion strains, locus YKL009W, strain mrt4, stronger effect = lower value 1.03 | S. cerevisiae deletion strains, locus YKL068W, stronger effect = lower value 0.999 | S. cerevisiae deletion strains, locus YKL085W, strain MDH1 (second series), stronger effect = lower value 0.996 | S. cerevisiae deletion strains, locus YKL085W, strain MDH1, stronger effect = lower value 0.996 | S. cerevisiae deletion strains, locus YKL160W, strain elf1, stronger effect = lower value 1 | S. cerevisiae deletion strains, locus YKL190W, strain CNB1, stronger effect = lower value 0.999 | S. cerevisiae deletion strains, locus YKR001C, strain vps1, stronger effect = lower value 1.02 | S. cerevisiae deletion strains, locus YKR026C, strain gcn3, stronger effect = lower value 0.982 | S. cerevisiae deletion strains, locus YKR091W, strain srl3, stronger effect = lower value 0.99 | S. cerevisiae deletion strains, locus YLL001W, strain dnm1, stronger effect = lower value 0.972 | S. cerevisiae deletion strains, locus YLL026W, stronger effect = lower value 0.995 | S. cerevisiae deletion strains, locus YLL041C, strain sdh2, stronger effect = lower value 0.997 | S. cerevisiae deletion strains, locus YLR027C, strain aat2, stronger effect = lower value 0.991 | S. cerevisiae deletion strains, locus YLR039C, strain RIC1, stronger effect = lower value 1.04 | S. cerevisiae deletion strains, locus YLR058C, strain SHM2, stronger effect = lower value 0.999 | S. cerevisiae deletion strains, locus YLR102C, strain apc9, stronger effect = lower value 0.996 | S. cerevisiae deletion strains, locus YLR113W, strain HOG1, stronger effect = lower value 0.996 | S. cerevisiae deletion strains, locus YLR221C, strain rsa3, stronger effect = lower value 1 | S. cerevisiae deletion strains, locus YLR258W, strain gsy2, stronger effect = lower value 1 | S. cerevisiae deletion strains, locus YLR262C, strain YPT6 (second series), stronger effect = lower value 1 | S. cerevisiae deletion strains, locus YLR262C, strain YPT6, stronger effect = lower value 0.979 | S. cerevisiae deletion strains, locus YLR268W, strain sec22, stronger effect = lower value 1.07 | S. cerevisiae deletion strains, locus YLR320W, strain mms22, stronger effect = lower value 1 | S. cerevisiae deletion strains, locus YLR330W, strain CHS5, stronger effect = lower value 1 | S. cerevisiae deletion strains, locus YLR342W, strain FKS1 (second series), stronger effect = lower value 1.01 | S. cerevisiae deletion strains, locus YLR342W, strain FKS1, stronger effect = lower value 0.985 | S. cerevisiae deletion strains, locus YLR357W, strain rsc2, stronger effect = lower value 0.969 | S. cerevisiae deletion strains, locus YLR370C, strain arc18, stronger effect = lower value 0.995 | S. cerevisiae deletion strains, locus YLR371W, strain rom2, stronger effect = lower value 1.01 | S. cerevisiae deletion strains, locus YLR384C, strain iki3, stronger effect = lower value 0.99 | S. cerevisiae deletion strains, locus YLR418C, strain cdc73, stronger effect = lower value 1.01 | S. cerevisiae deletion strains, locus YML016C, strain PPZ1, stronger effect = lower value 0.998 | S. cerevisiae deletion strains, locus YML032C, strain rad52, stronger effect = lower value 1.02 | S. cerevisiae deletion strains, locus YML120C, strain ndi1, stronger effect = lower value 1 | S. cerevisiae deletion strains, locus YML124C, strain tub3, stronger effect = lower value 1.01 | S. cerevisiae deletion strains, locus YMR058W, strain fet3, stronger effect = lower value 0.993 | S. cerevisiae deletion strains, locus YMR078C, strain ctf18, stronger effect = lower value 1 | S. cerevisiae deletion strains, locus YMR125W, strain sto1, stronger effect = lower value 0.975 | S. cerevisiae deletion strains, locus YMR129W, stronger effect = lower value 0.979 | S. cerevisiae deletion strains, locus YMR205C, strain PFK2, stronger effect = lower value 0.993 | S. cerevisiae deletion strains, locus YMR223W, strain ubp8, stronger effect = lower value 0.986 | S. cerevisiae deletion strains, locus YMR231W, strain pep5, stronger effect = lower value 0.982 | S. cerevisiae deletion strains, locus YMR263W, strain SAP30, stronger effect = lower value 1.01 | S. cerevisiae deletion strains, locus YMR307W, strain GAS1, stronger effect = lower value 0.964 and 0.971 | S. cerevisiae deletion strains, locus YNL067W, strain RPL9B, stronger effect = lower value 1.02 | S. cerevisiae deletion strains, locus YNL071W, strain lat1, stronger effect = lower value 0.986 | S. cerevisiae deletion strains, locus YNL128W, strain TEP1, stronger effect = lower value 1.01 | S. cerevisiae deletion strains, locus YNL153C, strain GIM3, stronger effect = lower value 1.01 | S. cerevisiae deletion strains, locus YNL175C, strain NOP13, stronger effect = lower value 0.994 | S. cerevisiae deletion strains, locus YNL183C, strain NPR1, stronger effect = lower value 0.935 | S. cerevisiae deletion strains, locus YNL197C, strain WHI3, stronger effect = lower value 1 | S. cerevisiae deletion strains, locus YNL209W, strain ssb2, stronger effect = lower value 0.992 | S. cerevisiae deletion strains, locus YNL224C, strain SQS1, stronger effect = lower value 1 | S. cerevisiae deletion strains, locus YNL233W, strain BNI4, stronger effect = lower value 1.01 | S. cerevisiae deletion strains, locus YNL248C, strain rpa49, stronger effect = lower value 0.961 | S. cerevisiae deletion strains, locus YNL250W, strain rad50, stronger effect = lower value 1.01 | S. cerevisiae deletion strains, locus YNL271C, strain bni1, stronger effect = lower value 1.01 | S. cerevisiae deletion strains, locus YNL298W, strain CLA4, stronger effect = lower value 1 | S. cerevisiae deletion strains, locus YNL307C, strain MCK1, stronger effect = lower value 1.01 | S. cerevisiae deletion strains, locus YNL322C, strain KRE1 (second series), stronger effect = lower value 0.993 | S. cerevisiae deletion strains, locus YNL322C, strain KRE1, stronger effect = lower value 0.998 and 0.989 | S. cerevisiae deletion strains, locus YNR049C, strain mso1, stronger effect = lower value 0.986 | S. cerevisiae deletion strains, locus YNR052C, strain pop2, stronger effect = lower value 1.01 | S. cerevisiae deletion strains, locus YOL006C, strain TOP1, stronger effect = lower value 1.05 | S. cerevisiae deletion strains, locus YOL012C, strain htz1 1.4 | S. cerevisiae deletion strains, locus YOL147C, strain pex11, stronger effect = lower value 1 | S. cerevisiae deletion strains, locus YOR001W, strain rrp6, stronger effect = lower value 0.985 | S. cerevisiae deletion strains, locus YOR061W, strain CKA2, stronger effect = lower value 1 | S. cerevisiae deletion strains, locus YOR069W, strain VPS5, stronger effect = lower value 1.01 | S. cerevisiae deletion strains, locus YOR070C, strain gyp1, stronger effect = lower value 0.991 | S. cerevisiae deletion strains, locus YOR080W, strain dia2, stronger effect = lower value 0.986 | S. cerevisiae deletion strains, locus YOR083W, strain WHI5 (second series), stronger effect = lower value 1.03 | S. cerevisiae deletion strains, locus YOR083W, strain WHI5, stronger effect = lower value 0.977 | S. cerevisiae deletion strains, locus YOR106W, strain vam3, stronger effect = lower value 0.993 | S. cerevisiae deletion strains, locus YOR136W, strain idh2, stronger effect = lower value 1.01 | S. cerevisiae deletion strains, locus YOR144C, strain elg1, stronger effect = lower value 1.01 | S. cerevisiae deletion strains, locus YOR184W, strain ser1, stronger effect = lower value 1.01 | S. cerevisiae deletion strains, locus YOR231W, strain MKK1, stronger effect = lower value 0.995 | S. cerevisiae deletion strains, locus YOR265W, strain rbl2, stronger effect = lower value 0.989 | S. cerevisiae deletion strains, locus YOR270C, strain vph1, stronger effect = lower value 0.921 | S. cerevisiae deletion strains, locus YOR290C, strain snf2, stronger effect = lower value 0.997 | S. cerevisiae deletion strains, locus YOR316C, strain cot1, stronger effect = lower value 1 | S. cerevisiae deletion strains, locus YPL051W, strain arl3, stronger effect = lower value 0.986 | S. cerevisiae deletion strains, locus YPL055C, strain LGE1, stronger effect = lower value 1 | S. cerevisiae deletion strains, locus YPL078C, strain atp4, stronger effect = lower value 0.986 | S. cerevisiae deletion strains, locus YPL106C, strain sse1, stronger effect = lower value 1.01 | S. cerevisiae deletion strains, locus YPL240C, strain hsp82, stronger effect = lower value 0.998 | S. cerevisiae deletion strains, locus YPL241C, strain CIN2, stronger effect = lower value 1 | S. cerevisiae deletion strains, locus YPL256C, strain CLN2, stronger effect = lower value 0.971 | S. cerevisiae deletion strains, locus YPR119W, strain clb2, stronger effect = lower value 1 | S. cerevisiae deletion strains, locus YPR141C, strain kar3, stronger effect = lower value 1.01 | S. cerevisiae deletion strains, locus YPR163C, strain tif3, stronger effect = lower value 1.01 | S. cerevisiae deletion strains, locus YPR167C, strain met16, stronger effect = lower value 1 | S. cerevisiae deletion strains, strain wtn01, stronger effect = lower value 1.02 | S. cerevisiae strains, strain wild type, stronger effect = lower value 1.01
